# According to PubChem BioAssay AID1578 (Sanford-Burnham Center for Chemical Genomics, 2009):
# Where “and” joins values, the source holds several entries; their conditions need not be identical. Identical values can stand only once. Screen size: about 290,000 compounds; about 3,000 (1%) were called active. The sample holds actives, similar compounds and a random draw of the others, so the mix is not that of the screen. Unmarked numbers belong to inactive results. Rule as the data show it: active = inhibition mostly above about 36% (no sharp cut-off); inactive = mostly below about 34%.
# Test: NOD1 signaling inhibitors, primary screen, cell-based, luminescence, uHTS (AID 1578);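 also: HEK-293T reporter cells stimulated with the NOD1 agonist gamma-tri-DAP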
# Conditions: NOD1-driven NF-kB luciferase reporter cells, at 4 µM, stronger effect = higher value
row,Structure (SMILES),inhibition
1,CCCCN1CC(=O)N2Cc3[nH]c4ccccc4c3C[C@H]2C1=O,-2.4%
2,CCOC(=O)c1c(NC(=O)N/N=C/c2ccccc2OCC)sc(C(C)=O)c1C,-33.7%
3,Cc1ccc2c(c1)C(=O)CC(c1ccc3c(c1)OCCO3)O2 (centres undefined),-0.6%
4,CN1C(=O)c2cccc(NC(=O)CCc3ccccc3)c2C1=O,-23%
5,Cc1ccc(/C=N/NC(=S)N2CCOCC2)cc1,39.7%
6,CN(CCO)c1ccc(/C=N/Nc2nncc3ccccc23)cc1,57.1% (active)
7,CCOC(=O)CCSc1nc(-c2ccccc2)cc(C(F)(F)F)n1,-31.4%
8,COC(=O)c1sccc1NC(=O)/C=C/C(=O)O,-34.3%
9,CCn1cc(C(=O)NCc2cccc(F)c2)c(=O)c2cc(F)c(N3CCN(C(=O)c4ccco4)CC3)cc21,0.3%
10,CCn1c(O)c(N=NC(=O)c2cccs2)c2ccccc21,-38.2%
11,COCCCNC(=O)Cn1c(=O)n(Cc2ccc(F)cc2)c(=O)c2sccc21,-8.2%
12,C=CCN(CC=C)C(=S)NC(=O)c1ccc(OC)c(Br)c1,30.4%
13,COc1cccc(NC(=O)N2CCCC(C(=O)NCc3ccc(F)cc3)C2)c1 (centres undefined),-13.5%
14,COc1cccc(CNC(=O)Cc2ccc(Br)cc2)c1,-16.7%
15,O=C(Nc1ccc(F)cc1)N(Cc1cccs1)Cc1cc2cc3c(cc2[nH]c1=O)OCO3,-9.6%
16,CC1=C(C(=O)OCc2ccc3c(c2)OCO3)C(c2cccc([N+](=O)[O-])c2)NC(=O)N1 (centres undefined),63.2% (active)
17,CC1(C)C2C(Cl)(Cl)C2(C)c2ccccc2N1C=O (centres undefined),-3.3%
18,O=C(NCCc1ccccc1)C(c1cccs1)N(C(=O)c1csnn1)C1CC1 (centres undefined),-15.8%
19,COc1ccc(N2CCN(Cc3cc4c(cc3Br)OCCO4)CC2)cc1,-11.3%
20,COCCN(C(=O)CCC(=O)Nc1cc(C)on1)C(C(=O)NC1CCCC1)c1ccccc1C (centres undefined),-13.7%
21,CC1CCc2nc(/C(C#N)=C/c3cccnc3)sc2C1 (centres undefined),-52.3%
22,CC(CCc1ccccc1)NC(=S)NC(=O)c1ccco1 (centres undefined),-37%
23,Cc1ccc(S(=O)(=O)Nc2cccc(C(=O)Nc3cc(C)ccn3)c2)cc1,-15.9%
24,COc1cc2c(cc1OC)CN(C(=O)CSc1nc(N)c(C#N)cc1C#N)CC2,6.8%
25,CCOC(=O)CSc1nc2c(sc(=S)n2Cc2ccco2)c(=O)n1-c1ccccc1,16.8%
26,CC(C)(C)C(=O)COC(=O)c1cc2ccccc2cc1O,-26.6%

row,Structure (SMILES),inhibition
1,CC(C)(C)OC(=O)N/N=C/c1cccn1-c1ccc([N+](=O)[O-])cc1,-6.6%
2,Clc1cccc(Nc2ncnc3ccc(Br)cc23)c1,11.7%
3,Cc1nn(Cc2ccccc2)c(C)c1NC(=O)c1cc2nc(-c3ccco3)cc(C(F)(F)F)n2n1,-2%
4,COc1cc2[nH]c(=O)n(C3CCCCC3)c(=O)c2cc1OC,3.9%
5,O=C(Nc1ccncc1)c1c(F)c(F)c(F)c(F)c1F,11%
6,CCc1nc2ccccc2c(C(=O)OCC(=O)Nc2ccc(S(=O)(=O)N3CCOCC3)cc2)c1C,-22%
7,CCCCn1c(NC(=O)c2ccccc2)c(C#N)c2nc3ccccc3nc21,88.5% (active)
8,Cc1cccc(C(=O)C2CCN(S(=O)(=O)c3cccc(C(=O)O)c3)CC2)c1,12.2%
9,O=C(c1ccc(Br)cc1)C1CCc2occc2C1=O (centres undefined),-29.8%
10,O=C(COc1ccc2c3c(c(=O)oc2c1)CCC3)Nc1ccc(CN2CCOCC2)cc1,-11.6%
11,Cc1ccc(-c2nc(-c3ccccn3)no2)cc1,89.5% (active)
12,O=C(Nc1ccc(C(=O)N2CCOCC2)cc1)Nc1cccc(Cl)c1,-21.7%
13,CCN(C(=O)CSc1nc2cc(C(=O)OC)ccc2c(=O)n1Cc1ccco1)c1cccc(C)c1,74% (active)
14,CC(C)(C)c1ccc(Oc2ccc(N)cc2)cc1,82% (active)
15,O=C(O)c1cccc(N/N=C/c2ccc(-c3ccccc3)cc2)c1,3.6%
16,Cc1cc(C(=O)NCC2COc3ccccc3O2)c2ccccc2n1 (centres undefined),-14.4%
17,CC(NC(=O)CCl)c1ccc(Cl)c(Cl)c1 (centres undefined),93.1% (active)
18,CCOC(=O)c1c(C)[nH]c(C)c1C(=O)CSc1nc2ccccc2c(=O)n1-c1ccc(C)cc1,-25.1%
19,CC(=O)Nc1ccc(NC(=O)CSc2nc3nc(-c4cccs4)cc(C(F)(F)F)c3c(=O)[nH]2)cc1,-6.3%
20,O=C(O)c1ccc(C=C(c2nc3ccccc3s2)c2nc3ccccc3s2)cc1,63.5% (active)
21,Nc1ccc(Oc2cc(N)cc(Oc3ccccc3)c2)cc1,-12.3%
22,Cc1ccc2c(N)c(C)ccc2c1,-4.1%
23,Cc1ccc(C)c(S(=O)(=O)N=Nc2c(O)[nH]c3ccccc23)c1,-24.6%
24,CCc1ccc(NC(=O)C2CCN(S(=O)(=O)c3ccc4c(c3)NC(=O)C(C)S4)CC2)cc1 (centres undefined),30.4%
25,CC(Oc1ccccc1)C(=O)N=Nc1c(O)[nH]c2ccc(Br)cc12 (centres undefined),-9.4%
26,CCCCS(=O)(=O)/C=C\C=C/S(=O)(=O)CCCC,97.7% (active)

row,Structure (SMILES),inhibition
1,CCN(C(=O)COC(=O)/C=C/c1cccc(Br)c1)C1CCS(=O)(=O)C1 (centres undefined),-18.9%
2,CCOC(=O)c1sc2nc[nH]c(=O)c2c1C,4.3%
3,Cc1ccccc1C1C(C#N)=C(N)N(N(C)C)C2=C1C(=O)CC(C)(C)C2 (centres undefined),-10.1%
4,COc1ccc(-n2nnnc2SCC(=O)Nc2nc3c(s2)CCCC3)cc1,43.4%
5,COc1ccc(C(=O)C2CCCN(Cc3cc(Cl)ccc3O)C2)c(OC)c1 (centres undefined),-3.1%
6,N[C@@H](Cc1cc(I)c(Oc2ccc(O)c(I)c2)c(I)c1)C(=O)O,14.2%
7,O=C(N/N=C\c1ccc(Cl)s1)C1COc2ccccc2O1 (centres undefined),-4.2%
8,Cc1sc(NC(=O)c2ccccc2)c(C#N)c1-c1ccccc1,-17.1%
9,COc1ccc(C2NC(=O)NC3=C2C(=O)CCC3)cc1 (centres undefined),-30.7%
10,COC(=O)C1=C(C)Nc2c(c(=O)n(C)c(=O)n2C)C1c1ccncc1 (centres undefined),68.6% (active)
11,CNc1ccc(/C=C2\CSc3ccccc3C2=O)cc1[N+](=O)[O-],73.4% (active)
12,CCCC/C(O)=C1\C(=O)CCCC1=NCCc1c(C)[nH]c2ccc(OC)cc12,-7.7%
13,COc1ccccc1NC(=O)Nc1cnccn1,111% (active)
14,Cc1[nH]n(-c2ccccc2)c(=O)c1/C=N/NC(=O)c1ccccc1F,-9.2%
15,O=C1CC(c2ccc(F)cc2)C2=C(CCCC2=O)N1 (centres undefined),-5.5%
16,CCN(CC)C(=O)CSc1nc(O)cc(=O)n1-c1ccccc1OC,-12.3%
17,CCOc1ccc(C(=O)O/N=C(\N)c2ccccn2)cc1,20.4%
18,Cc1ccc(S(=O)(=O)N/N=C/c2c[nH]c3ccccc23)cc1,62.4% (active)
19,O=C(NC1CCCC1)c1ncn[nH]1,-17.9%
20,O=C(/C=C/Nc1ccc(Br)cc1F)c1ccccc1,27.6%
21,Cc1c(C(=O)Nc2ccccc2)sc2nc(-c3ccccc3)cn12,-15.4%
22,CC(=O)NC1(c2ccccc2)CCN(c2cc(C)nc(-c3ccccc3)n2)CC1,52.2% (active)
23,Cc1ccc(C)c(NC(=O)COC(=O)c2cccc3c2C(=O)c2ccccc2C3=O)c1,16.2%
24,CCOC(=O)CCCCCN(Cc1ccccc1)S(=O)(=O)c1ccc([N+](=O)[O-])cc1,-22.1%
25,Fc1ccc(NC(=S)Nc2ccc(Cl)cc2Cl)cc1,-28.8%
26,Cc1ccc(N=Nc2c(N)[nH]n3c(=O)cc(-c4ccccc4)nc23)cc1,76% (active)

row,Structure (SMILES),inhibition
1,c1ccc(CSc2nnc(Cc3ccccn3)o2)cc1,-32.5%
2,Cc1ccc2cc(CCl)c(Cl)nc2c1,50.2% (active)
3,O=[N+]([O-])c1ccc(Cl)c(/C=N/n2c(COc3ccccc3)n[nH]c2=S)c1,-22%
4,CSCc1cc(N2CCOCC2)nc(SCc2ccc(Cl)c(Cl)c2)n1,-11.4%
5,Cc1c(N)cc[n+](CC(=O)c2ccccc2)c1C,-3.9%
6,O=C(NNc1nc2c(F)cc(F)cc2s1)c1ccccc1,-5.8%
7,Cc1ccc(N(NC(=O)C(O)(c2ccccc2)c2ccccc2)C(=O)CCl)cc1,87.3% (active)
8,COc1ccnc(Oc2ccc(F)cc2)c1C(=O)N/C=N/OCc1ccc(F)cc1,-24%
9,O=C(CCl)N(C1CCCC1)C1CCS(=O)(=O)C1 (centres undefined),35.5%
10,COc1ccc2nc(C)cc(SCC(=O)O)c2c1,-24.8% and -30.8%
11,Cc1c(NC(=O)CC(=O)Nc2c(C)n(C)n(-c3ccccc3)c2=O)c(=O)n(-c2ccccc2)n1C,14.4%
12,CN(Cc1ccccc1)C(=O)c1cc(=O)[nH]c2ccccc12,6.3%
13,CCNC(=S)N(CCc1c(C)[nH]c2ccc(Cl)cc12)Cc1cccnc1,11.3%
14,O=c1c2c(nc3cc(-c4ccccc4)[nH]n13)CCC2,-31.8%
15,C=CCSC1=C(C#N)C(c2ccccc2Cl)C(C(=O)c2cccs2)C(O)(C(F)(F)F)N1 (centres undefined),63.3%
16,CCOC(=O)CC1C(=O)NCCN1c1nc2ccc(C)cn2c(=O)c1/C=C1\SC(=S)N(C(C)CC)C1=O (centres undefined),20.6%
17,CN1CCCC1=Nc1c2c(nc3ccccc13)N(C)CC2,-12.3%
18,O=C1c2ccccc2C(=O)c2c1ccc1c(=O)n(-c3ccccc3)[nH]c21,8.9%
19,COC(=O)c1c(NC(=O)COC(=O)CNC(=O)c2ccco2)sc(C)c1C,-14.8%
20,Clc1ccc(-n2nnc(-c3cccnc3Cl)n2)cc1Cl,-3%
21,CC(C)C(=O)NC(=S)N1CCc2ccccc21,-40.2%
22,CN1CCC(N(C)S(=O)(=O)c2ccc(NC(=O)COc3ccc(F)cc3Cl)cc2)CC1,-16.5%
23,Cc1cc2oc(=O)cc(C)c2cc1NC(=O)CCl,42.5% (active)
24,Cn1c(=O)n(C)c2cc(NC(=O)c3ccccc3NS(C)(=O)=O)ccc21,44.4%
25,N=c1sccn1CC(=O)Nc1cccc(Oc2ccccc2)c1,16.7%
26,Oc1ccc(Nc2nc(-c3ccc(O)cc3)cs2)cc1,-23.2%
